The structures appear in SMILES notation. Out of some 290,000 compounds screened, about 27,000 (9.3%) were called active. Only a selection was taken, and actives are over-represented in it overall. A number with no mark means an inactive call. Cut-off read from the data, not from the text of the source: active = inhibition mostly above about 28% (no sharp cut-off); inactive = mostly below about 43%.

The experiment is described as follows: A qHTS for Small Molecule Inhibitors of Shiga Toxin. Note: 0% is about no effect. The note with it: Vero cells, Shiga toxin protein synthesis inhibition reporter; at 38.7 µM, hits give high values.
Take `COc1ccccc1CCNS(=O)(=O)c1cn(C)nc1C`: the inhibition was -8.83%.

Take `S=C1NC(c2ccccc2)=NCN1c1ccc(Br)cc1`: the inhibition is 29.2%.

Take `Cc1ccc(-c2ccc(/C=N/NC(=O)CN3CCOCC3)o2)cc1[N+](=O)[O-]`: the inhibition is -4.74%.

Take `O=C1NC(c2cccc(Cl)c2)Nc2ccccc21` (stereo unspecified): the inhibition is 18.4%.

In the case of `O=C(N/N=C/c1cccc([N+](=O)[O-])c1)c1ccncc1`, the inhibition is 22.3%.

Regarding `Cc1ccc(/C=C2\CCn3c2nc2cc(C(=O)O)ccc2c3=O)c(C)c1`, the inhibition was -4.26%.

Turning to `COc1ccc(CNC(=O)C(C)NCc2ccccc2Cl)cc1` (stereo unspecified), the inhibition was -9.04%.

`COc1cccc(NC(=O)c2ccc(S(=O)(=O)N(C)C)cc2)c1`: the inhibition was 70.6%.

On to `Cn1c(CCCOc2ccc(Cl)cc2Cl)n[nH]c1=S`, for which the inhibition was 57.3% (active).

Turning to `O=C(c1cccs1)N1CCCC(c2nc(-c3ccc(F)cc3)no2)C1` (stereo unspecified), the inhibition is 82.3% (active).

With `Cc1cccc(N=Nc2c(O)[nH]c3ccc(F)cc23)c1`, the inhibition is 143% (active).

Turning to `O=C(NCCCNC(=O)c1ccccc1Cl)c1cnccn1`, the inhibition is -8.38%.

Turning to `COC(=O)c1ccc(CSc2nncn2C)cc1`, the inhibition was 177% (active).

As for `O=C(NCc1ccccc1)C(c1ccco1)N(C(=O)c1csnn1)c1ccccc1F` (stereo unspecified), the inhibition was -4.22%.

Turning to `Cc1c(C(=O)N2CCCc3ccccc32)sc2nc(-c3ccccc3)cn12`, the inhibition is 21.5%.

In the case of `O=C(Nc1ccc2ccccc2c1)Nc1ccc2snnc2c1`, the inhibition was 1.94%.

On to `C[C@@H](NC(=O)[C@@H]1Cc2ccccc2CN1)C(=O)NC1CCCC1`, for which the inhibition was -1.81%.

`CCN(CC(=O)NCC(=O)Nc1cccc(C)c1C)Cc1ccccc1`: the inhibition is -9.33%.

For the compound `O=C(Cn1cnc2c(cnn2-c2ccccc2)c1=O)NCc1ccccc1`, the inhibition is 31.9%.

Turning to `Cc1ccc(C)c(CN2CCC(CNC(=O)Nc3ccc(C)c(F)c3)CC2)c1`, the inhibition is 9.21%.

In the case of `CC(C)(C)C1CCc2c(sc3nc(SCC(N)=O)nc(N)c23)C1` (stereo unspecified), the inhibition is 42.9% (active).

In the case of `COc1ccc(CC(NC(C)=O)C(=O)NC2CCN(C(=O)c3ccc(Cl)cc3)CC2)cc1` (stereo unspecified), the inhibition is -3.77%.

Take `Cc1ccccc1-c1nnn(CC(=O)c2ccc(S(=O)(=O)N3CCCC3)cc2)n1`: the inhibition is -5.14%.

For `O=C(c1ccccc1F)N(Cc1ccccc1)Cc1ccccc1`, the inhibition is 18%.

For `CCCOC(=O)c1cc2ccccc2oc1=O`, the inhibition was 18.4%.

Turning to `CN1C(=O)c2ccc(C(=O)Nc3ccc(Br)cn3)cc2C1=O`, the inhibition was -3.25%.

The values above are taken from PubChem BioAssay AID2315 (National Center for Advancing Translational Sciences (NCATS), 2010).
